Source: PubChem BioAssay (NCI)
About 83,000 compounds went through this panel and 20% of them were active in at least one assay; those are over-represented in the sample as a whole.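 Interpretation: 100, growth as untreated; towards 0, rising growth inhibition; 0, no net growth; 0 to -100, cell death. Compounds scoring below 10 were considered active.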 Activity calls are given as the source filed them.

What was measured:
Assay in all cases: NCI-60 one-dose screen, 48 h (100 = growth as untreated, 0 = no growth, -100 = all killed)
Details in all cases: 10 µM unless noted
NCI-H23 lung = test system: NCI-H23 lung
NCI-H226 lung = test system: NCI-H226 lung
NCI-H322M lung = test system: NCI-H322M lung
HOP-62 NSCLC = test system: HOP-62 NSCLC
NCI-H460 lung = test system: NCI-H460 lung
NCI-H522 lung = test system: NCI-H522 lung
A549/ATCC NSCLC = test system: A549/ATCC NSCLC
786-0 renal = test system: 786-0 renal
COLO 205 colon = test system: COLO 205 colon
DU-145 prostate = test system: DU-145 prostate
K-562 leukemia = test system: K-562 leukemia
MALME-3M melanoma = test system: MALME-3M melanoma
MDA-MB-231 breast = test system: MDA-MB-231 breast
RXF 393 renal = test system: RXF 393 renal
SF-268 CNS = test system: SF-268 CNS
SF-295 CNS = test system: SF-295 CNS
SF-539 CNS = test system: SF-539 CNS
UACC-257 melanoma = test system: UACC-257 melanoma
M14 melanoma = test system: M14 melanoma

Measured: growth

CC1OC(n2c3ccccc3c3c4c(c5c6ccccc6[nH]c5c32)C(=O)N(CCN[C@H]2CCC[C@@H]2N)C4=O)CC(O)C1O (stereo not given in full)
inactive: NCI-H23 lung 33.8% | NCI-H226 lung 40.5% | NCI-H322M lung 54.2% | HOP-62 NSCLC 30.2% | NCI-H522 lung 16.9% | A549/ATCC NSCLC 25.2% | 786-0 renal 50.2% | COLO 205 colon 11.5% | DU-145 prostate 44.5% | K-562 leukemia 10.2% | MALME-3M melanoma 45.3% | MDA-MB-231 breast 37.5% | RXF 393 renal 63% | SF-268 CNS 33.5% | SF-295 CNS 25.6% | SF-539 CNS 35.3% | UACC-257 melanoma 54.9% | M14 melanoma 36.1%
active: NCI-H460 lung 2.3%

O=C(c1ccccc1)c1cccc(C(Br)Br)c1
inactive: NCI-H23 lung 92.8% | NCI-H226 lung 101% | NCI-H322M lung 95.1% | HOP-62 NSCLC 86.7% | NCI-H460 lung 66.4% | NCI-H522 lung 66% | A549/ATCC NSCLC 86.9% | 786-0 renal 100% | COLO 205 colon 96.6% | DU-145 prostate 93.7% | K-562 leukemia 46.4% | MALME-3M melanoma 88.9% | MDA-MB-231 breast 103% | RXF 393 renal 95.7% | SF-268 CNS 95.5% | SF-295 CNS 76.2% | SF-539 CNS 95.2% | UACC-257 melanoma 105% | M14 melanoma 72.1%

CS(=O)(=O)c1ccc(C(=O)Nc2ccc(Cl)c(-c3ccccn3)c2)c(Cl)c1
active: NCI-H460 lung -46% | NCI-H522 lung 2.48% | 786-0 renal -41.2% | COLO 205 colon 6.45% | RXF 393 renal -52.9% | SF-295 CNS 8.89%
inactive: NCI-H23 lung 27.3% | NCI-H226 lung 16.5% | NCI-H322M lung 52% | HOP-62 NSCLC 36% | A549/ATCC NSCLC 26% | DU-145 prostate 24.7% | K-562 leukemia 13.8% | MALME-3M melanoma 42.4% | MDA-MB-231 breast 30.2% | SF-268 CNS 31.8% | SF-539 CNS 19.6% | UACC-257 melanoma 32.6% | M14 melanoma 26.8%

Clc1ccc(Cl)c(N=Cc2ccc3c(c2)OCO3)c1
inactive: NCI-H23 lung 99.2% | NCI-H226 lung 103% | NCI-H322M lung 108% | HOP-62 NSCLC 101% | NCI-H460 lung 116% | NCI-H522 lung 88.7% | A549/ATCC NSCLC 96.9% | 786-0 renal 110% | COLO 205 colon 109% | DU-145 prostate 120% | K-562 leukemia 103% | MALME-3M melanoma 111% | MDA-MB-231 breast 124% | RXF 393 renal 111% | SF-268 CNS 105% | SF-295 CNS 106% | SF-539 CNS 116% | UACC-257 melanoma 103% | M14 melanoma 102%

CC(C)[C@@]12C[C@@H](OC(=O)C3CO3)[C@@](C)(O1)[C@@H]1CC[C@@H](C)[C@H]1[C@@H]2OC(=O)/C=C/c1ccccc1 (stereo not given in full)
inactive: NCI-H23 lung 85.9% | NCI-H226 lung 68.3% | NCI-H322M lung 83.9% | HOP-62 NSCLC 76.6% | NCI-H460 lung 101% | NCI-H522 lung 72.8% | A549/ATCC NSCLC 75.7% | 786-0 renal 95.5% | COLO 205 colon 107% | DU-145 prostate 107% | K-562 leukemia 105% | MALME-3M melanoma 84% | MDA-MB-231 breast 76.6% | RXF 393 renal 67% | SF-268 CNS 67.2% | SF-295 CNS 101% | SF-539 CNS 90.7% | UACC-257 melanoma 74.7% | M14 melanoma 101%

O=C1/C(=C/c2cc(F)cc(F)c2)Cc2cc(F)cc(F)c21
inactive: NCI-H23 lung 101% | NCI-H226 lung 91.4% | NCI-H322M lung 75.9% | HOP-62 NSCLC 95.1% | NCI-H460 lung 103% | NCI-H522 lung 83.3% | A549/ATCC NSCLC 102% | 786-0 renal 99.8% | COLO 205 colon 107% | DU-145 prostate 104% | K-562 leukemia 83.8% | MALME-3M melanoma 86% | MDA-MB-231 breast 95.1% | RXF 393 renal 93.1% | SF-268 CNS 91.4% | SF-295 CNS 95% | SF-539 CNS 89.8% | UACC-257 melanoma 113% | M14 melanoma 82.6%

C=C(C)[C@@H]1CC[C@]2(C(=O)NC(COC(=O)C(Cl)Cl)(COC(=O)C(Cl)Cl)COC(=O)C(Cl)Cl)CC[C@]3(C)[C@H](CC[C@@H]4[C@@]5(C)CC[C@H](OC(C)=O)C(C)(C)[C@@H]5CC[C@]43C)[C@@H]12
inactive: NCI-H23 lung 72% | NCI-H226 lung 84.2% | NCI-H322M lung 88.8% | HOP-62 NSCLC 82.7% | NCI-H460 lung 15.8% | NCI-H522 lung 48.1% | A549/ATCC NSCLC 27.7% | 786-0 renal 37.3% | COLO 205 colon 36.1% | DU-145 prostate 50.7% | K-562 leukemia 25.2% | MALME-3M melanoma 96.2% | MDA-MB-231 breast 54.1% | RXF 393 renal 42.6% | SF-268 CNS 58.8% | SF-295 CNS 60.9% | SF-539 CNS 76.5% | UACC-257 melanoma 79.5% | M14 melanoma 59.9%

Cc1ccc(NC(=O)c2cc(NCc3cc(O)ccc3O)ccc2O)cc1
active: NCI-H522 lung -27.5%
inactive: NCI-H23 lung 92.9% | NCI-H226 lung 95.4% | NCI-H322M lung 101% | HOP-62 NSCLC 97.9% | NCI-H460 lung 102% | A549/ATCC NSCLC 80.5% | 786-0 renal 101% | COLO 205 colon 105% | DU-145 prostate 106% | K-562 leukemia 70.9% | MALME-3M melanoma 97.9% | MDA-MB-231 breast 78.5% | RXF 393 renal 87.5% | SF-268 CNS 83.5% | SF-295 CNS 116% | SF-539 CNS 84.3% | UACC-257 melanoma 78.9% | M14 melanoma 107%

O=C(/C=C/c1cn(-c2ccccc2)nc1-c1ccccc1)OCc1cn(-c2cccc([N+](=O)[O-])c2)nn1
inactive: NCI-H23 lung 91.4% | NCI-H226 lung 97.1% | NCI-H322M lung 94.7% | HOP-62 NSCLC 81.7% | NCI-H460 lung 93.7% | NCI-H522 lung 60.4% | A549/ATCC NSCLC 67.8% | 786-0 renal 91.2% | COLO 205 colon 89.5% | DU-145 prostate 103% | K-562 leukemia 76.2% | MALME-3M melanoma 97.9% | MDA-MB-231 breast 72.8% | RXF 393 renal 105% | SF-268 CNS 93.3% | SF-295 CNS 97.8% | SF-539 CNS 89.2% | UACC-257 melanoma 44.9% | M14 melanoma 91.3%

O=C1N(Cc2ccccc2Cl)c2ccccc2C12NN=C(c1ccccc1)S2 (stereo not given)
inactive: NCI-H23 lung 54.8% | NCI-H226 lung 67.5% | NCI-H322M lung 56.5% | HOP-62 NSCLC 61.2% | NCI-H460 lung 17.5% | NCI-H522 lung 75.6% | A549/ATCC NSCLC 53.4% | 786-0 renal 73.7% | COLO 205 colon 100% | DU-145 prostate 61.9% | K-562 leukemia 43.1% | MALME-3M melanoma 82.8% | MDA-MB-231 breast 72.8% | RXF 393 renal 75.1% | SF-268 CNS 51.7% | SF-295 CNS 41% | SF-539 CNS 66.3% | UACC-257 melanoma 87.6% | M14 melanoma 58.3%

C=CCOC(=O)C1=C(C)NC2=C(C(=O)CC(C)(C)C2)C1c1ccc(OC)cc1 (stereo not given)
inactive: NCI-H23 lung 104% | NCI-H226 lung 98.4% | NCI-H322M lung 95.7% | HOP-62 NSCLC 90% | NCI-H460 lung 106% | NCI-H522 lung 82.8% | A549/ATCC NSCLC 98.3% | 786-0 renal 97.8% | COLO 205 colon 109% | DU-145 prostate 110% | K-562 leukemia 90.4% | MALME-3M melanoma 104% | MDA-MB-231 breast 92.8% | RXF 393 renal 105% | SF-268 CNS 94.1% | SF-295 CNS 105% | SF-539 CNS 108% | UACC-257 melanoma 96.2% | M14 melanoma 96.8%

S=C(S)Oc1cccc2cccnc12
inactive: NCI-H23 lung 106% | NCI-H226 lung 102% | NCI-H322M lung 95.2% | HOP-62 NSCLC 110% | NCI-H460 lung 107% | NCI-H522 lung 88.9% | A549/ATCC NSCLC 98.5% | 786-0 renal 103% | COLO 205 colon 111% | DU-145 prostate 105% | K-562 leukemia 90.8% | MALME-3M melanoma 90.9% | MDA-MB-231 breast 111% | RXF 393 renal 119% | SF-268 CNS 109% | SF-295 CNS 110% | SF-539 CNS 118% | UACC-257 melanoma 108% | M14 melanoma 105%

NC(N)=N/N=C/c1ccc(Cl)cc1
inactive: NCI-H23 lung 99.7% | NCI-H226 lung 80.1% | NCI-H322M lung 105% | HOP-62 NSCLC 75% | NCI-H460 lung 53.6% | NCI-H522 lung 79.9% | A549/ATCC NSCLC 92.1% | 786-0 renal 97.1% | COLO 205 colon 77.6% | DU-145 prostate 73.8% | K-562 leukemia 14% | MALME-3M melanoma 88.3% | MDA-MB-231 breast 97.5% | RXF 393 renal 89.3% | SF-268 CNS 68.5% | SF-295 CNS 81.9% | SF-539 CNS 99.1% | UACC-257 melanoma 80.7% | M14 melanoma 66.2%

Cc1ccncc1NC=O
inactive: NCI-H23 lung 101% | NCI-H226 lung 101% | NCI-H322M lung 102% | HOP-62 NSCLC 109% | NCI-H460 lung 106% | NCI-H522 lung 99.1% | A549/ATCC NSCLC 102% | 786-0 renal 103% | COLO 205 colon 110% | DU-145 prostate 113% | K-562 leukemia 107% | MALME-3M melanoma 105% | MDA-MB-231 breast 110% | RXF 393 renal 111% | SF-268 CNS 104% | SF-295 CNS 104% | SF-539 CNS 102% | UACC-257 melanoma 106% | M14 melanoma 96.4%

COc1ccc(-c2cnc(-c3ccncc3-c3cccc(OC)c3)o2)cc1
active: NCI-H460 lung 7.36% | NCI-H522 lung -59.9% | COLO 205 colon -44.1% | DU-145 prostate 0.973% | K-562 leukemia 7.13% | MDA-MB-231 breast -9.9% | SF-295 CNS -8.54% | SF-539 CNS -0.0741%
inactive: NCI-H23 lung 19.4% | NCI-H226 lung 15.3% | NCI-H322M lung 56.3% | HOP-62 NSCLC 26.3% | A549/ATCC NSCLC 30.7% | 786-0 renal 24.8% | MALME-3M melanoma 92% | RXF 393 renal 43.1% | SF-268 CNS 18.2% | UACC-257 melanoma 83.6% | M14 melanoma 23.9%
